Compound activity from PubChem.
HT1080-NT tox = kills 2HG-producing HT-1080-NT fibrosarcoma cells | HT-1080-NT fibrosarcoma viability, CellTiter-Glo ATP luminescence, 48 h | Potency, µM (series often up to 46.1 µM), for inactives: top-dose activity, negative = less viability, usual class: cytotoxic | 360,000 compounds, 1.6% hits;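 note: NT is the 2HG producing partner of a matched IDH1 knockdown line; potency is the fitted concentration of half-maximal effect; 0% = DMSO-treated cells and -100% = media-only wells without cells; nearly all actives have a fitted effect of over 55% in size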
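Luminescent CellTiter-Glo readout after 48 hours of compound exposure at 37 degrees C defined viability of HT-1080-NT cells. Activity was normalized to DMSO wells and cell-free media wells; concentration-response curves were fitted and assigned curve classes.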
ALOX12 inh = blocks human arachidonate 12S-lipoxygenase; Potency, µM (doses to about 108 µM), without a hit: at the highest dose activity change, negative = inhibition, hits mostly inhibitors; P18054; 580,000 compounds, 1.1% hits; purified 12hLO, xylenol orange hydroperoxide absorbance; AID 1671190; note: potency is the fitted concentration of half-maximal effect
Target sequence (P18054 whole entry, looked up): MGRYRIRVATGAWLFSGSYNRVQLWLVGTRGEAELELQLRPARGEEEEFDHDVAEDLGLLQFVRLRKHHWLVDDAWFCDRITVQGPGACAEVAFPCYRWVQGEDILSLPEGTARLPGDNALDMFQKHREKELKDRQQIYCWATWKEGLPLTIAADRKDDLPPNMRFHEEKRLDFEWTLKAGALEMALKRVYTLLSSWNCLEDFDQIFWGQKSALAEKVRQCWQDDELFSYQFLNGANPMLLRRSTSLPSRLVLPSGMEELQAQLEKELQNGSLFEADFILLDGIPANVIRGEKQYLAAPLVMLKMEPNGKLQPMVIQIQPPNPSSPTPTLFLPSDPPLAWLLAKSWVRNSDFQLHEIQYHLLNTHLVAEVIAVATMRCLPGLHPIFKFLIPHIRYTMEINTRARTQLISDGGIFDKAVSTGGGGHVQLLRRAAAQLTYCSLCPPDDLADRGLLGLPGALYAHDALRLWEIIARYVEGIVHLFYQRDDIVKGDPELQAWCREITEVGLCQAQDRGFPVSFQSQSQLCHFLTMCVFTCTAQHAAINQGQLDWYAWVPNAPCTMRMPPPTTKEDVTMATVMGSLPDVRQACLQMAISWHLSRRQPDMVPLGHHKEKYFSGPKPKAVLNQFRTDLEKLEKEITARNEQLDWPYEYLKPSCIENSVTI
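Purified human 12hLO (150 nM final) in 25 mM Hepes, 0.01% Triton X-100, pH 7.0 was preincubated 15 min at room temperature with compound. Then 40 uM arachidonic acid was added, 30 min. Hydroperoxide was read by Fe-XO absorbance ratio 573/405 nm.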
HT1080 IDH1KD tx = HT-1080 IDH1 knockdown cell toxicity (counter line); 360,000 compounds, 2% hits; HT-1080 IDH1 knockdown viability, ATP luminescence, 48 h; Potency, µM (titrated, usually from 46.1 µM), for the others: top-dose activity, negative = toxicity, usual class: cytotoxic; AID 686971;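 note: potency is the fitted concentration of half-maximal effect; 0% = DMSO wells and -100% = cell-free medium wells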
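After a 2 h attachment period, IDH1KD HT-1080 cells took pin-transferred compound for 48 h at 37 °C; ATP-based luminescence after 10 min room-temperature reagent incubation reported viability.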
IL-1B inflam inh = inflammasome signaling inhibition, IL-1 beta readout; THP-1 LPS/ATP IL-1B secretion, AlphaLISA, 16 h; stronger effect = lower value; activity change, % at 57.5 µM; 360,000 compounds, 4.7% hits; AID 743279; in the data active = activity change below about -50%; inconclusive = mostly about -30% to -49%
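Secreted IL-1B measured by AlphaLISA bead assay after 16 h compound exposure of THP-1 cells; compounds (final up to 57.5 uM) added 1 h before LPS (250 ng/mL) and ATP (1.25 mM) stimulation; lower signal means less secretion.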
DT40 TDP1 CPT = growth inhibition of DT40 Tdp1-/-;hTDP1 cells with camptothecin (screen for TDP1 inhibitors). Potency, µM (top dose mostly 46.2 µM), for inactives: at the top dose activity change, negative = growth inhibition, hits mostly inhibitors. chicken DT40 Tdp1-/-;hTDP1 cells + 20 nM CPT, ATP luminescence, 48 h. 420,000 compounds, 12% hits. AID 686979; note: potency is the fitted concentration of half-maximal effect; nearly all actives have a fitted effect of over 55% in size
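Chicken DT40 Tdp1-/- cells stably complemented with human TDP1 were seeded at 400 cells/well in medium containing 20 nM camptothecin, exposed to pin-transferred compounds, and grown at 37 °C for at least 48 hr. Viability was read as ATP luminescence.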
TDP1 cell noCPT = qHTS for Inhibitors of human tyrosyl-DNA phosphodiesterase 1 (TDP1): qHTS in cells in absence of CPT | Potency, µM (titrated, usually from 46.2 µM), for inactives: at the top dose activity change, negative = growth inhibition, usual class: inhibitors | DT40 Tdp1-/- hTDP1 cells, no CPT, ATP luminescence, 48 h | AID 686978, 2013 | 420,000 compounds, 15% hits; note: potency is the fitted concentration of half-maximal effect; nearly all actives have a fitted effect of over 55% in size
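Chicken DT40 Tdp1-/- cells stably complemented with human TDP1 were seeded at 400 cells/well with DMSO in place of 20 nM camptothecin. After compound pinning, cells grew at least 48 hr at 37 °C; viability read by CellTiter-Glo luminescence.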
* hit, by the source's call; [ ] = dose if it differs, or a comment. Only a selection was taken, and hits are over-represented in it overall. Unless noted, calls come from the whole dose curve; as a rule, active = well fitted curve in the direction sought with a large enough effect; inconclusive = small, poorly fitted or top-dose-only effect, or another doubt; inactive = no such curve, though single readings can be large; an effect the other way counts as inactive or inconclusive. Unless noted, % is set by controls: 0 for no effect and ±100 for the full control effect.

`Cc1cc(C)c2c(=O)n3c(nc2c1)C(Cc1ccc(O)cc1)NC(=O)c1cccnc1-3` (stereo unspecified) gave HT1080-NT tox -28%, ALOX12 inh -2%, HT1080 IDH1KD tx -23%, IL-1B inflam inh -14, DT40 TDP1 CPT inconclusive and TDP1 cell noCPT 18µM*.
Screening O=C(NCc1ccccn1)C1CCCN(C2CCN(C(=O)Cn3cnnn3)CC2)C1 (stereo unspecified) returned ALOX12 inh 10%.
Screening COC1CCOC2(CCN(C(=O)CCn3nc(C)cc3C)CC2)C1 (stereo unspecified) returned ALOX12 inh 29%.
COC(=O)CC(NC(=O)c1cccc(CS(C)(=O)=O)c1)c1ccccc1 (stereo unspecified) was read as ALOX12 inh 36%.
For COc1cc(-c2c(OC)cccc2OC)cc2c1OCCN(C(=O)CCn1nc(C)cc1C)C2 the results were ALOX12 inh 1%, DT40 TDP1 CPT -5%[9.04 µM] and TDP1 cell noCPT -17%.
For CC1(C)CCc2c(ccc3ccc(=O)oc23)O1 the results were ALOX12 inh 5%.
For COc1ccc(C(=O)/C=C/c2cccs2)c(OC(=O)c2ccccc2)c1 the results were ALOX12 inh 2%.
Screening C=CCN(CC=C)C(=S)NC(=O)c1ccc(OC)cc1 returned HT1080-NT tox -2%, ALOX12 inh -17%, HT1080 IDH1KD tx 6%, IL-1B inflam inh -8, DT40 TDP1 CPT 15µM* and TDP1 cell noCPT 5.2µM*.
Screening CCN(CC)S(=O)(=O)c1ccc(N/N=C/c2cc(OC)ccc2O)nc1 returned HT1080-NT tox 8.2µM*, ALOX12 inh -16%, HT1080 IDH1KD tx 4.6µM*, IL-1B inflam inh 58, DT40 TDP1 CPT 5.8µM* and TDP1 cell noCPT 6.5µM*.
For CC(C)(C)OC(=O)N1CCC(c2c(C(=O)N3CCC(c4ccccc4)C3)cnn2-c2ccc(Cl)cc2)CC1 (stereo unspecified) the results were ALOX12 inh -14%, DT40 TDP1 CPT 13µM* and TDP1 cell noCPT 16µM*.
Screening Cc1cc(C)cc(C(=O)NC(CC(N)=O)c2ccc(N3CCN(c4ccccc4)CC3)c([N+](=O)[O-])c2)c1 (stereo unspecified) returned HT1080-NT tox 4%, ALOX12 inh 10%, HT1080 IDH1KD tx -3%, IL-1B inflam inh -7, DT40 TDP1 CPT inconclusive and TDP1 cell noCPT -21%.
Screening O=C(N[C@@H]1CNC[C@H]1CO)C1CCC1 returned ALOX12 inh -3%.
Screening CCCCCCN1C=CC(=C/C=C(\C#N)C(=O)OCC)C=C1 returned HT1080-NT tox -8%, ALOX12 inh -2%, HT1080 IDH1KD tx 3%, IL-1B inflam inh 0, DT40 TDP1 CPT inconclusive and TDP1 cell noCPT 16µM*.
`CCN(CC)C(=O)CSc1nnc(-c2cc3ccccc3cc2O)n1CC` gave HT1080-NT tox -23%, ALOX12 inh inconclusive, HT1080 IDH1KD tx -20%, IL-1B inflam inh 9, DT40 TDP1 CPT 0.92µM* and TDP1 cell noCPT 9.2µM*.
For COc1ccc2nc3sc(C(=O)NCCN4CCc5ccccc5C4)cc3cc2c1 the results were HT1080-NT tox -4%, ALOX12 inh -30%, HT1080 IDH1KD tx 1%, IL-1B inflam inh 29, DT40 TDP1 CPT 21µM* and TDP1 cell noCPT 16µM*.
For N#Cc1cc(-c2ccccc2)nc(Oc2ccccc2)n1 the results were HT1080-NT tox -9%, ALOX12 inh -8%, HT1080 IDH1KD tx 3%, IL-1B inflam inh inconclusive, DT40 TDP1 CPT inconclusive and TDP1 cell noCPT 18µM*.
CN1CCN(NC(=O)c2cc(-c3cccc(Cl)c3)nc3ccccc23)CC1 was read as HT1080-NT tox 16µM*, ALOX12 inh -5%, HT1080 IDH1KD tx inconclusive, IL-1B inflam inh inconclusive, DT40 TDP1 CPT 12µM* and TDP1 cell noCPT 10µM*.
Screening Cc1ccc(C2=C(c3ccc([N+](=O)[O-])cc3)C(=O)OC2)cc1C returned HT1080-NT tox -7%, ALOX12 inh -21%, HT1080 IDH1KD tx -9%, IL-1B inflam inh -2, DT40 TDP1 CPT inconclusive and TDP1 cell noCPT 18µM*.
For Cc1cc(C)cc(NC(=O)C2CCCN2S(=O)(=O)c2ccc3nc(-c4ccccc4)[nH]c3c2)c1 (stereo unspecified) the results were ALOX12 inh -8%, DT40 TDP1 CPT inconclusive and TDP1 cell noCPT 15µM*.
`CC(=O)N(c1nc(C)c(C(=O)Nc2ccc3[nH]ccc3c2)s1)C1CC1` gave ALOX12 inh 14%.
O=C(CCn1cnc2ccccc21)N/N=C/c1ccccc1O was read as HT1080-NT tox inconclusive, ALOX12 inh 0%, HT1080 IDH1KD tx inconclusive, IL-1B inflam inh 253, DT40 TDP1 CPT inconclusive and TDP1 cell noCPT 23µM*.
For CCCCCc1c(CC)ncn1CCc1ccccc1OC the results were HT1080-NT tox 26µM*, ALOX12 inh -9%, HT1080 IDH1KD tx inconclusive, IL-1B inflam inh inconclusive, DT40 TDP1 CPT 4.6µM* and TDP1 cell noCPT 2.9µM*.
`Fc1ccc(CCNC(=S)Nc2ccc(F)c(Cl)c2)cc1` gave HT1080-NT tox inconclusive, ALOX12 inh inconclusive, HT1080 IDH1KD tx inconclusive, IL-1B inflam inh -83*, DT40 TDP1 CPT 18µM* and TDP1 cell noCPT inconclusive.
Screening NC(=O)c1cccc(CSc2ncc(C(F)(F)F)cc2Cl)c1 returned ALOX12 inh -48%.
C=CCCC(CN1CCOCC1)Oc1ccc(-c2nc(C)no2)cn1 (stereo unspecified) was read as ALOX12 inh 92%.
For Nc1ccc(N=Nc2ccccc2)c2ccccc12 the results were HT1080-NT tox 3%, ALOX12 inh inconclusive, HT1080 IDH1KD tx -7%, IL-1B inflam inh 25, DT40 TDP1 CPT 32% and TDP1 cell noCPT 3%.
For N=C1SCC(=O)N1c1ncc(Cc2ccccc2Cl)s1 the results were HT1080-NT tox -22%, ALOX12 inh 3%, HT1080 IDH1KD tx -2%, IL-1B inflam inh -102*, DT40 TDP1 CPT inconclusive and TDP1 cell noCPT inconclusive.
